ssDAF12 agonist: activators of S. stercoralis DAF-12 nuclear receptor | activation, % at 6.8 µM | HEK293 ssDAF-12/GRIP1 lit1-tk-luc reporter, luminescence; % of 3 µM dafachronic acid response | 370,000 tested, 1% active;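 active = activation above the mean over all tested compounds plus 3 SD, cut at about 0.9% in these data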
GAA850 FXN act: increases GAA850 frataxin promoter reporter activity; activation, % at 6 µM; 360,000 tested, 0.56% active; HEK293 lucGAA850 FXN promoter luciferase reporter, 24 h; percent of 10 µM SAHA response;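 active = activation above the average of all compounds screened plus 3 SD, cutoff fixed separately per campaign, cut at about 7.5% in these data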
hgDAF-12 ag: activates the H. glycines DAF-12 receptor ligand-binding domain. HEK293 GAL4-hgDAF12 UAS-luciferase reporter, agonist luminescence; normalized to butyrate control. AID 687014. activation, % at 6.8 µM. 370,000 tested, 1.8% active;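 active = activation above a cutoff set at the mean of all screened compounds plus 3 SD, cut at about 10% in these data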
hcDAF12 agonist: activators of H. contortus DAF-12 nuclear receptor | 370,000 tested, 1.4% active | HEK293 hcDAF-12 lit1-tk-luc reporter, luminescence; 0% DMSO, 100% Δ7-dafachronic acid | AID 652067 | activation, % at 6.8 µM;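 active = activation above the mean of all tested compounds plus 3 SD, cut at about 5.5% in these data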
DAX1 inh-1: NR0B1 (DAX1) inhibition | P51843 | HEK293 Gal4-DAX1 luciferase reporter, luminescence | 340,000 tested, 0.99% active | inhibition, % at 6.75 µM;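 active = inhibition above the mean over all tested compounds plus 3 SD, cut at about 4.2% in these data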;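 also: inhibition shows as a rise in luminescence from relieved DAX1 repression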
Target sequence (P51843 207-470 limits assumed): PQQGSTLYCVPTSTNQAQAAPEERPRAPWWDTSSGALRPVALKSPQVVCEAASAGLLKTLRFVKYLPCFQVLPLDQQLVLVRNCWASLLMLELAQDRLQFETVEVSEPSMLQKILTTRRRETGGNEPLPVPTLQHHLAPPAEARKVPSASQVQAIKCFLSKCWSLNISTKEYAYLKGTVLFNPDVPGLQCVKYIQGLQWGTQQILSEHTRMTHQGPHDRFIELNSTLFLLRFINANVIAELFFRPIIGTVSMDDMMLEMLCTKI
DAX1 inh-2: DAX1 (NR0B1) inhibition, primary screen; HEK293T StAR-luciferase reporter, SF-1/DAX-1 repression relief; inhibition, % at 6.8 µM; 370,000 tested, 1.1% active; AID 652010;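 active = inhibition above the mean over all tested compounds plus 3 SD, cut at about 3.6% in these data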;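 also: higher inhibition means more luminescence from relief of DAX-1 repression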
hgDAF12 ag: confirmation of H. glycines DAF-12 agonists; 3,300 tested, 80% active; shares compounds with hgDAF-12 ag; HEK293 GAL4-hgDAF12 luciferase reporter, agonist mode; percent of butyrate response; AID 743050; activation, % at 6.8 µM;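 active = mean activation over triplicate wells above the hit cutoff derived from the earlier primary screen, cut at about 11% in these data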
LXR ag 2: activates human LXR-beta, counter-screen for DAF-12 agonists | shares compounds with hgDAF-12 ag | HEK293 Gal4-LXR luciferase reporter, 24 h | activation, % at 6.8 µM | 3,300 tested, under 10 active | AID 743051;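 active = mean activation of the triplicate above a set limit carried over from the primary screen, none filed active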
Hits are given with their value; - = inactive; . = no result shown. An excerpt weighted towards active compounds, which were near 4.5% of everything screened.

SMILES | ssDAF12 agonist | GAA850 FXN act | hgDAF-12 ag | hcDAF12 agonist | DAX1 inh-1 | DAX1 inh-2 | hgDAF12 ag | LXR ag 2
Nc1nc(Nc2cccc(F)c2)nc2ccccc12 | - | - | 14 | 6.1 | - | - | 16 | -
CC(=O)c1cccc(NC(=O)/C(=C\c2cccnc2)NC(=O)c2ccc(C)cc2)c1 | - | - | - | - | - | - | . | .
COc1cccc(C(CNc2ccc(S(=O)(=O)N3CCN(C)CC3)cc2[N+](=O)[O-])N(C)C)c1 (stereo not given) | - | - | - | - | - | - | . | .
CCOC(=O)[C@]12CCCC3=C1N(CCC3)C(=O)[C@@H](CC(=O)NCc1cccc3ccccc13)C2 | - | . | - | - | . | - | . | .
COc1c(C)cccc1C(=O)Nc1ccc(N2CCOCC2)c(Cl)c1 | - | - | 21 | - | - | - | 15 | -
CSCc1ccc(C(=O)Nc2cccc(C)c2C)cc1 | 1.7 | - | 14 | - | - | - | 11 | -
CCCc1cc(C(=O)NCc2ccco2)no1 | - | - | - | - | - | - | . | .
Cc1cnc(NC(=O)C2CCCO2)s1 (stereo not given) | - | - | 15 | - | - | - | - | -
Cc1ccccc1Nc1nnc(SCC2CCCCO2)s1 (stereo not given) | - | - | 15 | - | - | 4.2 | 17 | -
O=C(c1cc2c(c(-c3cccc(-c4ccc(F)cc4)c3)n1)[C@H](CCO)N(C(=O)c1ccc3c(c1)OCO3)C2)N1CCOCC1 | - | . | - | - | . | - | . | .
Cc1sc2nc(CSC(C)C(=O)Nc3cc(S(C)(=O)=O)ccc3Cl)[nH]c(=O)c2c1C (stereo not given) | - | - | - | - | - | - | . | .
Cc1cc(NC(=O)c2cccc(F)c2)ncc1NC(=O)c1ccco1 | - | - | 15 | - | - | - | 12 | -
Cc1cc(NC(=O)Cc2cn(C)c3ccccc23)ccc1Nc1cccnc1 | - | . | - | - | . | - | . | .
CCCCN(CC)CCNC(=O)c1cc2c(C)nc3ccccc3c2o1 | - | - | 17 | - | - | - | - | -
CCc1ccc(Nc2cc(C)nc3ncnn23)cc1 | - | - | - | - | - | - | . | .
O=C(N/N=C/c1cc(Br)c(O)c(Br)c1)C1CC1 | - | - | - | - | - | - | . | .
COc1ccc(-c2c(C)nc3c(-c4ccccn4)cnn3c2N)cc1 | - | - | 14 | - | - | - | 11 | -
Cc1csc(NC(=O)c2ccc(Cl)cc2[N+](=O)[O-])n1 | - | - | 14 | - | - | - | 11 | -
O=C(N/N=C/c1ccccn1)c1cc(-c2ccc3ccccc3c2)n[nH]1 | - | - | 22 | - | - | - | - | -
COc1cc(OC)cc(C(=O)O/N=C(\N)c2ccccn2)c1 | - | - | 13 | - | . | - | 13 | -
O=C(O)C(C(O)c1ccccc1)[n+]1ccccc1 (stereo not given) | - | - | - | - | - | - | . | .
O=C(CCc1ccccc1-c1ccccc1CCNC(=O)c1ccc(F)c(F)c1)NCc1ccccc1 | - | . | - | - | . | - | . | .
CC(=O)Nc1ccc2c(c1)CCc1ccccc1-2 | - | - | - | - | - | - | . | .
O=C(Nc1ccc2c(c1)OCCO2)c1ccc2nccnc2c1 | - | - | 15 | - | - | 4.3 | 15 | -
CCC(C)N1C(=O)N(c2cccc(Cl)c2)C(C)(O)CC1(C)C (stereo not given) | - | - | - | - | - | - | . | .
SMILES | ssDAF12 agonist | GAA850 FXN act | hgDAF-12 ag | hcDAF12 agonist | DAX1 inh-1 | DAX1 inh-2 | hgDAF12 ag | LXR ag 2
O=C(CN1CCc2onc(-c3ccc(-n4cc(-c5ccccc5)nn4)cc3)c2C1=O)N1CCOCC1 | - | . | - | - | . | - | . | .
COc1ccc(S(=O)(=O)N2CCc3ccccc32)cc1[N+](=O)[O-] | - | - | - | - | - | - | . | .
Cc1c(C(=O)NCCc2ccccc2)oc2ccccc12 | - | - | 16 | - | - | - | 14 | -
O=C(N/N=C\c1c(O)ccc2ccccc12)c1ccc(O)cc1 | - | - | - | - | - | - | . | .
Cc1ccc2sc(NNC(=O)c3cc(=O)c4ccccc4o3)nc2c1C | - | - | - | - | - | - | . | .
Fc1ccccc1NC(=S)N/N=C/c1ccccc1Br | - | - | 16 | - | - | 4.3 | 12 | -
CCOC(=O)C1(CC2CCCCO2)CCN(Cc2nc3ccccc3nc2C)CC1 (stereo not given) | - | - | - | - | . | - | . | .
O=C(/C=C/Nc1ccc(Oc2ccccc2Cl)cc1)c1ccco1 | - | - | 15 | - | - | - | 17 | -
O=C(Nc1ccc(N2CCCC2)c(Cl)c1)c1cccs1 | - | - | 20 | - | - | 4.0 | 19 | -
COc1ccc(Nc2ncnc3sccc23)cc1 | - | - | - | - | - | - | . | .
C=CCN1C(=O)[C@@H](CC(=O)NCCCC)[C@]2(C(=O)OC)CCCCC=C12 | - | . | - | - | . | - | . | .
CCn1ccc(C(=O)Nc2ccccc2Cl)n1 | - | - | 14 | - | - | 4.3 | 15 | -
O=C(NCc1ccncc1)c1nc(-c2cccs2)no1 | - | - | - | - | - | - | . | .
CCn1ccc(C(=O)Nc2cccc(Cl)c2)n1 | - | - | 15 | - | - | - | - | -
O=C(Nc1ccc(C(O)(C(F)(F)F)C(F)(F)F)cc1)c1ccc(Cl)c([N+](=O)[O-])c1 | - | - | - | - | - | - | . | .
C=CCNc1ncnc2c1cnn2-c1cccc(C)c1 | - | - | 17 | - | - | 6.3 | 16 | -
O=C(Nc1ccc2ccccc2c1)c1cc(F)c(F)cc1Cl | - | - | - | - | - | - | . | .
CCCSc1nsc(NC(=O)CCC)n1 | - | - | 19 | - | - | - | 15 | -
COC(=O)CSc1nnc(CCc2ccccc2)n1C | - | - | - | - | - | - | . | .
COC(=O)[C@H](CC(C)C)N(CCCc1cn(Cc2ccccc2)nn1)S(=O)(=O)c1ccc(F)cc1Br | - | . | - | - | . | - | . | .
CC(=O)c1ccc(OCc2cc(C(=O)N3CCN(c4ccccc4)CC3C)no2)cc1 (stereo not given) | - | - | 21 | 6.1 | - | - | 18 | -
Cc1ccc(C(=O)NC2CCCCN(C(C)C)C2=O)cc1 (stereo not given) | - | . | - | - | . | - | . | .
O=C(Nc1ccc(N2CCOCC2)c(Cl)c1)c1cccc(F)c1 | - | - | 14 | - | - | - | 16 | -
CC1=C[C@]2(CN(CC3CC3)C3=N[C@H](c4ccccc4)CC(=O)N32)n2c(=O)n(-c3ccccc3)c(=O)n2C1 | - | . | - | - | . | . | . | .
Cc1scc(C(=O)N/N=C/c2ccsc2)c1C | 1.1 | - | 18 | - | - | - | 17 | -
Cc1ccc(CONC(=O)c2ccccc2)cc1 | - | - | 15 | - | - | - | 11 | -
CCOc1ccc(CN(CCC#N)C(=S)NC(=O)c2ccccc2)cc1 | - | - | 17 | - | - | - | - | -
Cc1nc(NC(=O)c2ccc3c(c2)OCO3)ccc1Br | - | - | 16 | - | 4.3 | - | 14 | -

Bioassay records as filed in PubChem.
